Screens from PubChem.
HCV inhibitor: HCV inhibition. Huh7.5.1 HCVcc-Cre infection, luciferase reporter, 44 h. Potency, µM (top dose mostly 41.8 µM), for inactives: at the highest dose activity change, negative = inhibition, usual class: inhibitors. 340,000 tested, 3.4% active
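Infectious HCVcc-Cre (~0.5 moi) was added to cells just after compound, with cells seeded 4 h earlier at 1,000 per well. Luciferase activity after 44 h culture reported infection; substrate was incubated 15 min at room temperature before reading.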
AmpC detergent: inhibitors of E. coli AmpC beta-lactamase with detergent; AmpC hydrolysis of nitrocefin, absorbance 480 nm, 0.01% Triton; Potency, µM (titrated, usually from 114 µM), for inactives: at the highest dose activity change, negative = inhibition, usual class: inhibitors; 370,000 tested, 0.041% active;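 further: 0% = no-compound wells and -100% = no-enzyme wells; nearly all actives have a fitted effect of over 25% in size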
Target sequence (P00811 whole entry, looked up): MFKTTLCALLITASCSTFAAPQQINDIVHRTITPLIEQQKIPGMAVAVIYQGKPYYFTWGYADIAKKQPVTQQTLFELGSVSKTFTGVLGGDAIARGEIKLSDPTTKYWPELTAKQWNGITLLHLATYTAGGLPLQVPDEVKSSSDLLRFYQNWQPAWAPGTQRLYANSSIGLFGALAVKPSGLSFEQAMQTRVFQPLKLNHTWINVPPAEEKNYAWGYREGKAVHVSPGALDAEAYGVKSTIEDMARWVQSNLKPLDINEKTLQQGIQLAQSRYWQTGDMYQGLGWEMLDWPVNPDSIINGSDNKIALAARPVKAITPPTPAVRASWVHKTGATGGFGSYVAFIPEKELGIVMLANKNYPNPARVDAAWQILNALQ
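AmpC (5.3 nM in the dispensed reagent) in 20 mM phosphate pH 7.0 with 0.01% (detergent screen) or 0.0001% Triton X-100 was preincubated with compounds for 15 min at room temperature. Nitrocefin was then added from an 800 uM solution, and hydrolysis was followed at 480 nm.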
Pf growth 96h: P. falciparum growth inhibition at 96 hours; 320,000 tested, 6.9% active; Potency, µM (top dose mostly 28.7 µM), for inactives: top-dose activity change, negative = inhibition, actives largely listed as inhibitors; P. falciparum luciferase reporter growth, 96 h
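96 h incubation, 37 C, 5% CO2, of luciferase-reporter P. falciparum-infected RBCs (2% hematocrit, 0.05% parasitemia final) with test compounds; endpoint luminescence.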
Pf growth 48h: P. falciparum growth inhibition at 48 hours (one generation); 310,000 tested, 5.9% active; P. falciparum luciferase growth in erythrocytes, 48 h; Potency, µM (titrated, usually from 28.7 µM), inactives show top-dose activity change, negative = inhibition, hits mostly inhibitors
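Luciferase-expressing P. falciparum in infected erythrocytes (2% hematocrit, 0.1% parasitemia final) in RPMI 1640/0.5% Albumax were exposed to compound for 48 hours at 37 C, 5% CO2; growth read as luminescence.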
AMA1-RON2 inh: inhibitors of Plasmodium falciparum AMA1-RON2 interaction | AlphaScreen AMA1-biotinylated RON2 peptide binding | Potency, µM (titrated, usually from 58.2 µM), for the others: at the top dose activity change, negative = inhibition, hits mostly inhibitors | 360,000 tested, 0.2% active | AID 720542;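 further: 0% = vehicle wells and -100% = peptide control; nearly all actives have a fitted effect of over 45% in size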
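AMA1 (3D7) with his tag at 25 nM final met compounds first, then biotinylated RON2 peptide at 25 nM; detection used donor plus acceptor beads, 10 µg/mL apiece, read by AlphaScreen after 30 min at room temperature.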
AmpC inh no detg: inhibitors of E. coli AmpC beta-lactamase without detergent. AID 485341. AmpC nitrocefin hydrolysis, absorbance 480 nm, 0.0001% Triton. 330,000 tested, 0.52% active. P00811. Potency, µM (doses to about 57.1 µM), without a hit: top-dose activity change, negative = inhibition, hits mostly inhibitors;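 further: plate controls were no compound for no effect and no enzyme for full effect; nearly all actives have a fitted effect of over 20% in size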
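AmpC (5.3 nM in the dispensed reagent) in 20 mM phosphate pH 7.0 with 0.01% (detergent screen) or 0.0001% Triton X-100 was preincubated with compounds for 15 min at room temperature. Nitrocefin was then added from an 800 uM solution, and hydrolysis was followed at 480 nm.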
Starred values were filed as active, the others as inactive; ? = inconclusive; . = no result shown; [ ] = remark or other dose. A selection: hits, their analogues and other compounds. The true share with any hit is near 11%. The call rests on the fitted dose curve; in most records, active means well fitted curve in the direction sought with a large enough effect; inconclusive means small, poorly fitted or top-dose-only effect, or another doubt; inactive means no such curve, though single readings can be large; an effect the other way counts as inactive or inconclusive. Unless noted, on the % scale 0 is the no-effect control and ±100 the full control effect; potency means the concentration at half of the fitted maximal effect.

SMILES	HCV inhibitor	AmpC detergent	Pf growth 96h	Pf growth 48h	AMA1-RON2 inh	AmpC inh no detg
Cc1ccc(SC[C@H](Cc2ccccc2)N2CCN(C)CCC2=O)cc1	-19.3%[8.37 µM]	5.6%	?	11.7µM*	-9.2%	150.0%
CCOc1ccc(NC(=O)N2CCC(C(N)=O)(N3CCCCC3)CC2)cc1	6.0%	24.8%	13.1µM*	2.2%	-1.7%	-1.4%
COc1ccccc1CCC(=O)Nc1cccc(S(=O)(=O)N2CCCCCC2)c1	10µM*	?	-29.1%	?	6.6%	-14.4%
CCn1cc(C(=O)O)c(=O)c2cc(F)c(N3CCN(C(=S)Nc4ccc(OC)cc4)CC3)cc21	-0.9%	2.6%	?	?	14.8%	-14.3%
COc1cc(Br)c(C(=O)c2nccc3cc(OC)c(OC)cc23)cc1OC	?	-1.0%	8.5%	6.57µM*	-4.2%	17.2%
c1ccc(COc2ccc(OCCCCN3CCCCC3)cc2)cc1	25.1µM*	3.1%	?	.	-8.5%	59.4%
CSCC(=O)N1CCC(n2nccc2NC(=O)CCCc2ccccc2)CC1	8.1%	2.8%	-6.5%	-15.8%	8.1%	3.7%
C=CCn1c(SCc2c(C)noc2C)nc2sc(C)c(C)c2c1=O	-4.0%	-6.8%	9.28µM*	.	0.0%	3.9%
COc1ccc(C2CC(c3ccccc3)=NN2C(=O)COC(=O)CNC(=O)c2ccccc2)cc1 (centres undefined)	-9.5%	-13.8%	32.0%	3.0%	-14.4%	-22.5%
CC(=O)Nc1cccc(NC(=O)c2cc(-c3cccnc3)nc3ccc(Br)cc23)c1	14.1µM*	?	?	5.22µM*	-7.6%	159.4%
Cc1ccc(C)c(N2CCN(C(=O)c3cnn(C(C)(C)C)c3C3CCN(C(=O)OC(C)(C)C)CC3)CC2)c1	.	-4.7%	.	.	.	.
COc1ccccc1Cn1cc(C(=O)c2ccc(C)cc2)c(=O)c2cc3c(cc21)OCCO3	.	-13.8%	.	.	.	.
Cc1ccccc1-n1nc(C)c2cc(C(=O)N3CCN(S(=O)(=O)c4ccc(F)cc4)CC3)sc21	?	-0.6%	.	4.65µM*	-0.5%	-4.0%
CC(C)(C)c1ccccc1OCCCCN1CCCC1	0.2%	-14.0%	.	.	4.1%	2.2%
O=C(Nc1cccc(S(=O)(=O)N2CCCCC2)c1)c1ccc(S(=O)(=O)C(F)F)cc1	?	-14.0%	?	?	-13.4%	22.4µM*
Nc1c(C(=O)NCCc2ccc(Cl)cc2)sc2ccc(S(=O)(=O)N3CCCCC3)cc12	-23.8%	0.6%	?	10.4µM*	.	-25.4%
CN(C)c1ccc(C=Cc2nccc3ccccc23)cc1	.	.	.	.	-48.1%	.
CC(OC(=O)c1ccc(NC(=O)CC#N)cc1)C(=O)Nc1ccc(Oc2ccccc2)cc1 (centres undefined)	.	7.1%	?	?	.	6.31µM*
O=C(Cc1cccs1)N1CCN(S(=O)(=O)c2ccccc2)CC1	2.7%	-10.3%	13.1µM*	13.5%	-6.2%	-8.0%
CCCOc1ccc(N2C(=O)CC(SC(=NC)Nc3ccc(F)cc3)C2=O)cc1 (centres undefined)	6.4%	-7.8%	.	3.8%	0.0%	-14.1%
CN(C)c1cc[n+](CC(=O)c2ccc(-c3ccccc3)cc2)cc1	?	1.5%	?	4.65µM*	-5.5%	47.4%
COc1ccccc1-c1c(C)nn2c(-c3ccccc3)cc(C)nc12	5.01µM*	11.6%	?	?	19.1%	74.4%
COc1ccc(CSc2ccc(-c3nc4ccccn4c3NCc3ccccc3)cc2OC)cc1	?	?	?	10.4µM*	2.3%	-5.1%
Cc1nc2ccn(Cc3ccco3)c(=O)c2cc1C(=O)NCc1ccccc1F	.	0.4%	.	.	.	.
CCOc1ccc(-c2nnn(CC(=O)NCc3ccc(C)cc3)n2)cc1	-2.2%	3.1%	7.38µM*	0.8%	24.3%	-30.6%
SMILES	HCV inhibitor	AmpC detergent	Pf growth 96h	Pf growth 48h	AMA1-RON2 inh	AmpC inh no detg
Cc1ccc(-n2c(/C=C/c3c(C)n(C)c4ccccc34)nc3ccccc3c2=O)cc1	.	12.6%	.	.	.	.
CCOC(=O)C1=C(C)N=c2s/c(=C\c3ccc(C(=O)O)cc3)c(=O)n2C1c1ccc(OC)cc1OC (centres undefined)	0.9%	.	.	.	-3.4%	.
Brc1cccc(OCCCNC2CCCC2)c1	6.0%	-3.7%	11.7µM*	?	-7.1%	-4.3%
CCCOc1ccc(-c2nnc(-c3ccco3)o2)cc1	7.4%	-0.3%	11.7µM*	-20.4%	-16.5%	0.4%
CCOc1ccc2[nH]c(=O)c(CN(Cc3ccco3)C(CC)c3nnnn3Cc3ccccc3)cc2c1 (centres undefined)	?	-11.7%	?	5.86µM*	6.9%	-1.3%
CC1(C)COCN1S(=O)(=O)c1ccc(C(=O)Nc2nnc(-c3ccc(Cl)s3)o2)cc1	2µM*	4.8%	-17.4%	4.15µM*	159.9%	-23.4%
CC1OC(OC2C=C3CCC4C(CCC5(C)C(c6ccc(=O)oc6)CCC45O)C3(C)CC2)C(O)C(OC2OC(CO)C(O)C(O)C2O)C1O (centres undefined)	15.8µM*	.	.	.	-9.8%	.
Cc1nc2scc(C)n2c(=O)c1S(=O)(=O)Nc1cccc(C(F)(F)F)c1	.	-7.4%	.	.	.	.
COC(=O)[C@@]12CCCCN1[C@H](c1ccc(-c3cc(C(C)=O)cs3)c(OC)c1)[C@H]1C(=O)N(C)C(=O)[C@H]12	1.1%	-5.3%	?	4.15µM*	-3.4%	-37.3%
CCCCCCCCNS(=O)(=O)CCNCCc1ccccc1	15.8%	.	.	.	12.4%	.
Cc1c(C)c2c(OCC(=O)Nc3cccnc3)cc3c(c2oc1=O)CCC(C)(C)O3	-5.1%	-15.3%	4.15µM*	?	-12.8%	-19.6%
COc1ccc(CNC(=O)c2cc3c(=O)n(Cc4ccco4)ccc3nc2C)c(OC)c1	.	1.7%	.	.	.	.
CCc1ccc2c(c1)c1nnc(NN)nc1n2CC	?	?	?	?	29.5%	2.3%
C=CCNC(=O)CN(c1cc(Cl)ccc1OC)S(=O)(=O)c1ccc(C)c([N+](=O)[O-])c1	4.4%	-6.2%	85.6%	2.62µM*	-6.5%	18.5%
COc1ccccc1CNc1ncc(-c2ccc(F)cc2)n1C	-9.9%	-20.7%	?	?	?	-13.4%
Cc1cccc(Nc2nc(N)nc(CN3CCN(Cc4ccc5c(c4)OCO5)CC3)n2)c1	-27.5%	-15.6%	13.1µM*	?	6.1%	53.9%
CC1Cc2cc(S(=O)(=O)CCC(=O)Nc3ccc(Cl)cc3F)ccc2N1C(=O)C1CC1 (centres undefined)	.	1.8%	.	.	.	.
